Results from PubChem BioAssay AID1851 (National Center for Advancing Translational Sciences (NCATS), 2009).
About 2,600 (16%) of roughly 16,000 compounds were called active. Another 20% or so got no clear call; they are omitted. Only a sample is shown. A number with no mark means an inactive call. Calls follow the shape of the dose curve; as a rule, active = well fitted curve in the direction sought with a large enough effect; inconclusive = small, poorly fitted or top-dose-only effect, or effect the other way; inactive = no such curve, though single readings can be large or run the other way.
% is scaled to controls: 0 for no effect and ±100 for the full control effect.

The molecules below were run against Cytochrome P450 2D6 (Homo sapiens) (UniProt P10635) (assay: Cytochrome panel assay with activity outcomes). Conditions: recombinant CYP, pro-luciferin dealkylation, luminescence, p450-cyp2d6; series mostly up to 57.1 µM.
Sequence of Cytochrome P450 2D6 (Homo sapiens) (P10635 whole entry, looked up): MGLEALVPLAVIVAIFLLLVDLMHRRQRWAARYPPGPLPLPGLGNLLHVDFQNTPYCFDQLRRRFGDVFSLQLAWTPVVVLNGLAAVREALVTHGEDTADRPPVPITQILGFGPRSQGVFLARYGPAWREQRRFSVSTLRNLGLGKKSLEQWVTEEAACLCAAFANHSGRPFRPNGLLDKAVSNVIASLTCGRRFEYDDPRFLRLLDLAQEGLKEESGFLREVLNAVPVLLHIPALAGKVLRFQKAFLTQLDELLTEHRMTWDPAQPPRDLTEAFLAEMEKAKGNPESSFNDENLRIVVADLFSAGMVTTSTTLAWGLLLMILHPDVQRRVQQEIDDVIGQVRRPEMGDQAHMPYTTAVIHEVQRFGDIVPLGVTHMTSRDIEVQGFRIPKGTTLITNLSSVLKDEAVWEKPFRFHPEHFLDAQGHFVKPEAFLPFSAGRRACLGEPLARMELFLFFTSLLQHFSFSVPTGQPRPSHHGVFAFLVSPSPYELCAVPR
For `CC(=O)OCC1=C(C(=O)O)N2C(=O)[C@@H](NC(=O)Cc3cccs3)[C@@H]2SC1`, the AC50 was “inactive”. In the case of `Cc1nc(NC(=O)c2ccccc2)sc1-c1csc(Nc2ccc(F)cc2)n1`, the AC50 is reported as “inactive”. For `Cc1ccc(SCCNC(=O)c2ccccc2)cc1`, the AC50 was “inactive”. In the case of `C[C@@H](C(=O)Nc1ccc2ccccc2c1)[C@@H]1C[C@@]1(C)[C@@H](NS(=O)(=O)c1ccc2ccccc2c1)c1ccccc1`, the AC50 is reported as “inactive”. For `CCOC(=O)N/N=C/c1ccc(F)cc1`, the AC50 was “inactive”. For `CN1C(=O)CC[C@@H]1c1cccnc1`, the AC50 was “inactive”. In the case of `Cn1cc(/C=N/n2cnc3scc(-c4ccccc4)c3c2=O)c2ccccc21`, the AC50 is reported as “inactive”. `N#Cc1cc2[nH]c(=O)c(=O)[nH]c2cc1[N+](=O)[O-]` was tested, and the AC50 was “inactive”. `CCCCCCc1c(C[C@H](N)C(=O)O)o[nH]c1=O` was tested, and the AC50 was “inactive”. In the case of `CCNc1ncc2nc(-c3cccs3)c(=O)n(CCC#N)c2n1`, the AC50 is reported as 1.26 µM (active). `C=CCSC1=Nc2sccc2C2=NC(=O)CN12` was tested, and the AC50 was “inactive”. For `Cc1sc2nc(SCC(=O)C(C)(C)C)n(Cc3ccco3)c(=O)c2c1C`, the AC50 was “inactive”. In the case of `Cc1cc(C)c2c(=O)[nH]c(SCC(=O)N(C)C)nc2n1`, the AC50 is reported as “inactive”. For `Oc1c(Br)cc(CN(Cc2cc(Br)c(O)c(Br)c2)C2CCCCC2)cc1Br`, the AC50 was 2.51 µM (active). For `NS(=O)(=O)c1ccc(CNC(=O)/C=C/c2c(Cl)cccc2Cl)cc1`, the AC50 was “inactive”. With `CN(C)Cc1ccccc1-c1nc(N2CCOCC2)c2ccccc2n1` the AC50 was 7.94 µM (active). With `CCOc1cc(/C=N/NC(=O)COc2cccc(C)c2)ccc1OC(=O)c1cccs1` the AC50 was “inactive”. In the case of `C/C(CCN1CCc2nc(-c3ccccc3)c(-c3ccccc3)cc2C1)=N\OC[C@@H](O)[C@@H]1O[C@@H]2OC(C)(C)O[C@@H]2[C@H]1O`, the activity, negative = inhibition is reported as 12.8% [at 11.4 µM]. In the case of `O=C(c1ccco1)N1CCC2(CCCN(Cc3ccccc3)C2)CC1`, the AC50 is reported as “inactive”. In the case of `CCCCn1c(SCc2c(C)noc2C)nc2cc(S(N)(=O)=O)ccc21`, the AC50 is reported as “inactive”. In the case of `CSc1ccc2c(c1)N(CCCN(C)C)c1ccccc1S2`, the AC50 is reported as 0.501 µM (active). In the case of `O=C(O)c1ccccc1-c1ccccc1C(=O)Nc1ccc2c(c1)Cc1ccccc1-2`, the activity, negative = inhibition is reported as 8.94% [at 11.4 µM]. In the case of `COc1ccccc1C(=O)Nc1cc2c(ccc3ccccc32)oc1=O`, the AC50 is reported as “inactive”. In the case of `Nc1nc(Br)c2ccccc2c1-c1ccc(F)cc1`, the AC50 is reported as “inactive”. For `Cc1nc2cnc(N3CCN(C)CC3)nc2n(Cc2ccc(F)cc2)c1=O`, the AC50 was “inactive”. `COc1ccc(C(C(=O)NC2CCCC2)N(C(=O)c2snc(-c3ccc(F)cc3)c2N)c2ccc(F)cc2)cc1` (stereo unspecified) was tested, and the AC50 was “inactive”. In the case of `CC(C)(CS)C(=O)N1CCC[C@H]1C(=O)O`, the AC50 is reported as “inactive”. For `O=C(Nc1ccccc1)c1cc(-n2cnnc2)ccc1Cl`, the AC50 was “inactive”. In the case of `CCCn1c(=O)c2[nH]c(-c3ccccc3)nc2n(CCC)c1=O`, the AC50 is reported as “inactive”. In the case of `Cc1ccc(C(C2C(=O)CC(C)(C)CC2=O)C2C(=O)CC(C)(C)CC2=O)s1`, the AC50 is reported as “inactive”. In the case of `Cn1c(=O)c(-c2cccc(Cl)c2)nc2cncnc21`, the AC50 is reported as “inactive”. For `Cc1ccc2nc(-c3ccccc3)cc(C(=O)NCCCn3ccnc3)c2c1`, the AC50 was 5.01 µM (active). `CN[C@]1(C)[C@H]2CC[C@@H](C2)C1(C)C` was tested, and the AC50 was “inactive”. With `O=C(Cn1cnc([N+](=O)[O-])c1)NCc1ccc(F)cc1` the AC50 was “inactive”. For `COc1cc(NC(=S)NC(=O)c2c(OC)cccc2OC)ccc1NC(=O)c1cccs1`, the AC50 was “inactive”. For `S=C1NC2=C(C(c3ccc(Br)cc3)N1)N1CCC2CC1` (stereo unspecified), the AC50 was “inactive”. For `O=C(NCC(=O)N(c1ccccc1)C(C(=O)NC1CCCC1)c1cccnc1)c1cccs1` (stereo unspecified), the AC50 was “inactive”. With `Cc1noc(C)c1-c1cc(Nc2ccccc2)ncn1` the AC50 was “inactive”. With `c1ccc2c(CN3CCN(Cc4c[nH]c5ccccc45)CC3)c[nH]c2c1` the AC50 was 2.51 µM (active). For `COCC1C2CC[C@H]3C(OCc4ccc(F)cc4C(F)(F)F)OC[C@]4(C)[C@H]3C2=C(CN4C(=O)OC(C)(C)C)[C@H](C)C1COC` (stereo partly specified), the AC50 was “inactive”. In the case of `O=C(O)c1ccc(CSc2nc3ccccc3o2)cc1`, the AC50 is reported as “inactive”. For `COc1ccc(-c2nnn(CC(=O)N(CC(=O)NCCC(C)C)Cc3cccs3)n2)cc1OC`, the AC50 was 11.2 µM (active). With `C=CCNC(=O)c1ccc(-c2nc(-c3ccc(Cl)c(Cl)c3)cs2)cc1` the AC50 was “inactive”. With `CC[N+](CC)(CC)CCOc1cccc(OCC[N+](CC)(CC)CC)c1OCC[N+](CC)(CC)CC` the AC50 was “inactive”. `Nc1c(S(=O)(=O)c2ccccc2)c2nc3ccccc3nc2n1Cc1ccco1` was tested, and the AC50 was 25.1 µM (active). `Cc1c(NC(=O)C(C)N2C(=O)c3ccccc3C2=O)c(=O)n(-c2ccccc2)n1C` (stereo unspecified) was tested, and the AC50 was “inactive”. With `CSc1nc(N)c2ncn([C@@H]3O[C@@H](COP(=O)(O)OP(=O)(O)O)[C@@H](O)[C@H]3O)c2n1` the AC50 was “inactive”. With `CC(C)C(=O)Nc1ccc(NC(=O)c2cccnc2)cn1` the AC50 was “inactive”. `Cc1ccccc1-c1cncnc1NCc1ccccc1` was tested, and the AC50 was 12.6 µM (active). With `NCCCCCCNS(=O)(=O)c1cccc2ccccc12` the AC50 was “inactive”. In the case of `Cc1ccc(S(=O)(=O)NCCn2c(C)cc3ccccc32)cc1`, the AC50 is reported as 8.91 µM (active). `Cc1ccc(S(=O)(=O)NC(=O)Nc2ncn[nH]2)cc1` was tested, and the activity, negative = inhibition was 4.38% [at 11.4 µM]. `Oc1ccc(-c2nc(-c3ccc(F)cc3)c(-c3ccncc3)[nH]2)cc1` was tested, and the AC50 was 5.01 µM (active). With `Cc1cc(=O)[nH]c(-n2[nH]c(C)cc2=O)n1` the AC50 was “inactive”. `O=C(Nc1ccccc1)N1CCCC2(CCN(C(=O)c3ccco3)CC2)C1` was tested, and the AC50 was “inactive”. In the case of `Cc1ccc(C(=O)C(OC(=O)COc2ccccc2C)c2ccccc2)cc1` (stereo unspecified), the AC50 is reported as “inactive”. With `Cn1cccc1C(=O)N1CCC2(CC1)CN(C(c1ccccc1)c1ccccc1)C2` the AC50 was 3.16 µM (active). In the case of `CC(C)CNc1nc(N)[nH]c(=O)c1NC=O`, the activity, negative = inhibition is reported as -2.42% [at 11.4 µM]. `COc1cccc(-c2noc(Cn3nc(C)c([N+](=O)[O-])c3C)n2)c1` was tested, and the AC50 was “inactive”. With `CC[N+](CC)(CC)CC[C@](O)(c1ccccc1)C1CCCCC1` the AC50 was 0.02 µM (active). `CNc1cc(CSC)nc(SCc2ccc(Cl)c(Cl)c2)n1` was tested, and the AC50 was 28.2 µM (active). With `Cc1ccc(NC(=O)c2ccc(CSc3nnc(-c4ccncc4)n3C)cc2)cc1` the AC50 was “inactive”. `Cc1nn(C)cc1C(C(=O)NC1CCCCC1)N(C(=O)Cc1cccs1)c1ccc(C(C)C)cc1` (stereo unspecified) was tested, and the AC50 was “inactive”. In the case of `N/N=C1/c2ccccc2N[C@H]1OC(=O)Nc1ccccc1`, the AC50 is reported as 3.16 µM (active). In the case of `Cc1ccc(S(=O)(=O)CCc2nnc(NC(=O)COc3cccc(C)c3)s2)cc1`, the AC50 is reported as “inactive”. For `Cc1ccc(Cn2cnc3c(nnn3Cc3ccc(Cl)cc3)c2=O)cc1`, the AC50 was “inactive”. `Cc1ccc(C(=O)COC(=O)c2ccccc2N2C(=O)C3C4CCC(C4)C3C2=O)cc1C` (stereo unspecified) was tested, and the AC50 was “inactive”. For `O=C1COc2ccc(OCc3ccc(F)cc3)cc21`, the AC50 was “inactive”. In the case of `CCC(=S)/C=C1\Sc2ccc3ccccc3c2N1CCCS(=O)(=O)O`, the AC50 is reported as “inactive”. With `COC(=O)[C@H]1C[C@@H]1[C@H](NC(=O)Oc1ccc(F)cc1)c1ccccc1` the AC50 was “inactive”. With `Nc1ccccc1S[C@@H](C[N+](=O)[O-])c1ccc2c(c1)OCO2` the AC50 was 3.98 µM (active). In the case of `CCc1ccccc1OC[C@@H](O)CN[C@H]1CCCc2ccccc21`, the AC50 is reported as “inactive”. For `CCOc1ccc(NC(=S)NC(=O)/C=C/c2ccc(C)cc2)c([N+](=O)[O-])c1`, the AC50 was “inactive”. `CCS(=O)(=O)N1CCC(C(=O)NCCCOC)CC1` was tested, and the AC50 was “inactive”. In the case of `CSc1ccc(NC(=O)NCCCN2CCN(c3ccccc3F)CC2)cc1`, the AC50 is reported as 3.55 µM (active). `O=C(/C=C\c1ccccc1)c1ccccc1O` gave an activity, negative = inhibition of -5.64% [at 11.4 µM]. `CCCCNC(=O)C1C2C=CC3(CN(Cc4ccccc4Cl)C(=O)C13)O2` (stereo unspecified) was tested, and the AC50 was “inactive”. In the case of `CC(=O)NCCNc1cc(-c2ccccc2C(F)(F)F)ncn1`, the AC50 is reported as “inactive”. `COc1ccccc1NC(=O)c1nn(-c2cccc(C(F)(F)F)c2)ccc1=O` was tested, and the AC50 was “inactive”. For `Cc1cccc(C)c1NC(=O)[C@H](C)N`, the AC50 was “inactive”. In the case of `COc1ccc(-c2c[n+]3c4n2CCCCC4=C(c2ccccc2)C3)cc1`, the AC50 is reported as 1.78 µM (active). `CCN(CC)C(=O)N1CCN(C)CC1` was tested, and the activity, negative = inhibition was 2.61% [at 25.6 µM]. In the case of `O=C(CSCc1ccc(Cl)cc1)Nc1ccc2c(c1)OCCO2`, the AC50 is reported as 3.98 µM (active). For `C[C@H]1NC(=O)NC1=O`, the AC50 was “inactive”. `Cc1nc(SCc2cccc(Oc3ccccc3)c2)n[nH]1` was tested, and the AC50 was 14.1 µM (active). `CCOc1cc(/C=C2/C(=N)N3C=CSC3=NC2=O)ccc1OCCCOc1ccccc1C` was tested, and the AC50 was “inactive”. With `NC[C@H]1O[C@H](n2cnc3c(N)ncnc32)C[C@@H]1O` the activity, negative = inhibition was 8.01% [at 11.4 µM]. `Cc1ccc(-c2nnc(C)c(N3CC(C)OC(C)C3)n2)cc1` (stereo unspecified) was tested, and the AC50 was “inactive”. For `C[C@@H]1O[C@H](O[C@@H]2[C@@H](Oc3cc(O)c4c(c3)O[C@H](c3ccc(O)cc3)CC4=O)O[C@@H](CO)[C@@H](O)[C@H]2O)[C@@H](O)[C@H](O)[C@@H]1O`, the AC50 was “inactive”. In the case of `CCOc1cc(NC(=O)C2CCCCC2)c(OCC)cc1NC(=O)c1ccco1`, the AC50 is reported as “inactive”. In the case of `CCNc1ncc2nc(-c3cc(F)cc(F)c3)c(=O)n(CCC#N)c2n1`, the AC50 is reported as 0.0631 µM (active). For `CC[N+](CC)(CC)CC`, the AC50 was “inactive”. For `CC(=O)N1CCC2(CCCN(C(c3ccccc3)c3ccccc3)C2)CC1`, the AC50 was 7.94 µM (active). In the case of `N#CCCn1c(=O)cnc2cnc(N3CCOCC3)nc21`, the AC50 is reported as “inactive”. For `COc1cc2c(cc1OC)C(C(=O)Nc1ccccn1)C(c1cccnc1)N(C)C2=O` (stereo unspecified), the AC50 was “inactive”. With `CN1CCN(c2ncnc3ccc(-c4ccccc4C#N)cc23)CC1` the AC50 was “inactive”. For `O=C(Nc1ccc2ccccc2c1)c1onc2c1CCCC2`, the AC50 was “inactive”. In the case of `Cc1cccc(Nc2ccccc2C(=O)OCC(=O)NCc2ccco2)c1C`, the AC50 is reported as “inactive”. `CN1CCC2(CC1)CCN(C(=O)c1cc(C(F)(F)F)cc(C(F)(F)F)c1)CC2` was tested, and the AC50 was “inactive”. `Cc1nc(NC(N)=S)sc1C(=O)Nc1ccccc1` was tested, and the AC50 was “inactive”. In the case of `Cc1cc(NCCO)c2ccccc2n1`, the AC50 is reported as “inactive”.
